Results: the supplement of paper PMC10127200
Where a name gives a salt, the structure may show the parent alone.

Experiments:
Assay in all cases: Euclidean distance of Cell Painting phenotypic profile (signed KS, 77 features) to DMSO centroid (dimensionless distance); 5 or 10 uM (library dependent); higher = stronger phenotypic change vs DMSO (phenoactivity)
Details in all cases: 48 h
786-O = system: 786-O
Method in brief: (§1)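 Stained cells were imaged confocally at 20X with 9 fields per well, after 48 h of exposure to library compounds at 10 or 5 uM (set by library; 0.1% DMSO final). The cells were five cancer lines and a healthy fibroblast line. From the images, Harmony extracted 77 features, each expressed as a signed Kolmogorov-Smirnov statistic relative to same-plate vehicle wells. Phenoactivity is measured as Euclidean distance to the median vehicle profile, using plate-position-corrected, correlation-weighted profiles averaged across replicates at the top dose.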

A549 = system: A549
Method in brief: as §1

DU145 = system: DU145
Method in brief: as §1

FB = system: FB
Method in brief: as §1

HEPG2 = system: HEPG2
Method in brief: as §1

OVCAR4 = system: OVCAR4
Method in brief: as §1

Structure (SMILES) | Euclidean distance (786-O) | Euclidean distance (A549) | Euclidean distance (DU145) | Euclidean distance (FB) | Euclidean distance (HEPG2) | Euclidean distance (OVCAR4)
CSCCNc1nc(SCCC(F)(F)F)nc2c1ncn2[C@@H]1O[C@H](COP(=O)(O)OP(=O)(O)C(Cl)(Cl)P(=O)(O)O)[C@@H](O)[C@H]1O [Cangrelor Tetrasodium] | 1.09 | 1.07 | 0.563 | 1.25 | 0.767 | 0.58
Nc1nccc2c1ncn2C1C=C(CO)C(O)C1O (configuration not stated) [3-Deazaneplanocin A (DZNeP)] | 2.28 | 1.27 | 1.19 | 2.71 | 1.23 | 1.72
CN(C(=O)CN(CCO)CC(=O)N(C)C(C)(C)Cc1ccccc1)C(C)(C)Cc1ccccc1 [Oxethazaine] | 1.36 | 2.36 | 1.13 | 2.17 | 1.36 | 1.96
Clc1ccc(Nc2nnc(Cc3ccncc3)c3ccccc23)cc1 [Vatalanib (PTK787) 2HCl] | 1.01 | 1.05 | 1.47 | 1.53 | 1.42 | 1.29
CCCOC(C(=O)OC1CCN(C)CC1)(c1ccccc1)c1ccccc1 [Propiverine hydrochloride] | 1.73 | 1.08 | 1.34 | 1.33 | 1.39 | 1.35
COc1ccc(NS(=O)(=O)c2sc3ccc(Cl)cc3c2C)cc1N1CCNCC1 | 2.31 | 1.39 | 1.12 | 1.13 | 1.35 | 1.29
COc1ccc2c(c1)c(CC(=O)N1CCOCC1)c(C)n2C(=O)c1ccc(Cl)cc1 | 0.785 | 0.772 | 0.859 | 0.741 | 0.95 | 0.74
CCN(CC)CCOCCOC(=O)C1(c2ccccc2)CCCC1 [Pentoxyverine Citrate] | 0.795 | 0.55 | 0.661 | 0.588 | 0.353 | 0.939
N#CC(c1ccnc(OCc2ccc(CN3CCOCC3)cc2)n1)c1nc2ccccc2s1 (configuration not stated) [Bentamapimod] | 1.54 | 1.83 | 1.31 | 1.81 | 1.38 | 1.36
CCOC(=O)OC(C)OC1=C(C(=O)Nc2ccccn2)N(C)S(=O)(=O)c2ccccc21 (configuration not stated) [Ampiroxicam] | 1.26 | 1.35 | 0.928 | 0.606 | 0.41 | 1.47
CCn1c(-c2nonc2N)nc2c(C#CC(C)(C)O)ncc(OC[C@H]3CCCNC3)c21 | 3.05 | 2.49 | 1.16 | 2 | 1.95 | 2.14
O=C(O)c1cc(/N=N/c2ccc(S(=O)(=O)Nc3ccccn3)cc2)ccc1O [Sulfasalazine] | 1.02 | 0.839 | 0.638 | 1.14 | 0.963 | 0.897
C[C@@H]1O[C@@H](OC[C@H]2O[C@@H](Oc3c(-c4ccc(O)c(O)c4)oc4cc(O)cc(O)c4c3=O)[C@H](O)[C@@H](O)[C@@H]2O)[C@H](O)[C@H](O)[C@H]1O [Rutin] | 1.11 | 0.756 | 0.783 | 0.933 | 0.632 | 0.909
C[C@H]1CO[C@@H]2Cn3cc(C(=O)NCc4ccc(F)cc4F)c(=O)c(O)c3C(=O)N12 | 1.14 | 1.26 | 0.669 | 0.944 | 0.626 | 0.809
C=CCc1ccccc1OCC(O)CNC(C)C (configuration not stated) [Alprenolol hydrochloride] | 0.84 | 0.761 | 1.36 | 1.77 | 0.91 | 1.07
CC[C@H]1OC(=O)[C@H](C)[C@@H](O[C@H]2C[C@@](C)(OC)[C@@H](O)[C@H](C)O2)[C@H](C)[C@@H](O[C@@H]2O[C@H](C)C[C@H](N(C)C)[C@H]2O)[C@](C)(O)C[C@@H](C)CN[C@H](C)[C@@H](O)[C@]1(C)O [Azathramycin] | 1.51 | 0.559 | 0.734 | 0.693 | 1.08 | 0.873
CCCCC(=O)O[C@H]1CC[C@H]2[C@@H]3CCc4cc(O)ccc4[C@H]3CC[C@]12C [Estradiol valerate] | 1.37 | 0.77 | 1.17 | 0.885 | 0.621 | 1.21
Clc1ccc(COC(Cn2ccnc2)c2ccc(Cl)cc2Cl)cc1 (configuration not stated) [Econazole] | 1.06 | 1.25 | 0.98 | 1.02 | 1.09 | 0.709
COc1ccc2cc3[n+](cc2c1OC)CCc1cc2c(cc1-3)OCO2 [Berberine] | 1.31 | 1.85 | 0.876 | 1.96 | 1.57 | 1.4
O=c1c(-c2ccc(O)cc2)coc2cc(O)ccc12 [Daidzein] | 0.746 | 0.736 | 0.716 | 0.782 | 0.606 | 1.13
CN(C)C1CCN(C(=O)c2ccc(NC(=O)Nc3ccc(-c4nc(N5CCOCC5)nc(N5CCOCC5)n4)cc3)cc2)CC1 | 3.29 | 3.49 | 1.98 | 4.95 | 2.04 | 3.62

Structure (SMILES) | Euclidean distance (786-O) | Euclidean distance (A549) | Euclidean distance (DU145) | Euclidean distance (FB) | Euclidean distance (HEPG2) | Euclidean distance (OVCAR4)
CC(CCc1ccc(O)cc1)NCC(O)c1ccc(O)cc1 (configuration not stated) [Ractopamine HCl] | 0.802 | 0.83 | 0.987 | 1.14 | 0.522 | 1.07
C[C@H](NC(=O)Cc1cc(F)cc(F)c1)C(=O)N[C@H](C(=O)OC(C)(C)C)c1ccccc1 | 1.92 | 1.48 | 1.11 | 0.913 | 1.57 | 1.26
O=NN(CCCl)C(=O)NC1CCCCC1 [Lomustine] | 0.894 | 0.833 | 0.869 | 1.05 | 0.457 | 1
O=C1C(=O)N(Cc2ccc(Cl)c(Cl)c2)c2ccccc21 [Apoptosis Activator 2] | 1.05 | 1.36 | 1.29 | 1.07 | 0.54 | 1.11
O=C(c1cncc(Br)c1)N1CCC(N2CCCC2)CC1 | 0.781 | 0.805 | 0.843 | 1.31 | 1.28 | 0.898
CNCC[C@@H](Oc1ccccc1C)c1ccccc1 [Atomoxetine HCl] | 1.37 | 1.23 | 0.627 | 0.866 | 0.422 | 1.22
CC(C)(S)[C@@H](N)C(=O)O [Penicillamine] | 1.02 | 1.29 | 0.756 | 1.13 | 1.02 | 1.22
CC(C)C[C@H](NC(=O)CNC(=O)[C@H](Cc1ccc(O)cc1)NC(=O)[C@H](CO)NC(=O)[C@H](Cc1c[nH]c2ccccc12)NC(=O)[C@H](Cc1cnc[nH]1)NC(=O)[C@@H]1CCC(=O)N1)C(=O)N[C@@H](CCCNC(=N)N)C(=O)N1CCC[C@H]1C(=O)NCC(N)=O [Gonadorelin Acetate] | 1.59 | 1.23 | 0.611 | 1.19 | 0.828 | 1.22
CC1(COc2ccc3c(c2)ncn3-c2ccc3cccc(N4CCC(N)CC4)c3n2)COC1 | 3.62 | 3.9 | 3.27 | 3.75 | 3.6 | 3.78
CCN(CC)C(=O)N1CCN(C)CC1 [Diethylcarbamazine citrate] | 0.755 | 0.674 | 0.703 | 0.826 | 0.536 | 1.14
CCCCN(CCCC)CC(O)c1cc(Cl)cc2c1-c1ccc(Cl)cc1/C2=C/c1ccc(Cl)cc1 (configuration not stated) [Lumefantrine] | 1.17 | 1.42 | 0.953 | 0.94 | 0.895 | 0.763
C[C@H](NC(=O)/C(C#N)=C/c1cccc(Br)n1)c1ccccc1 | 3.27 | 3.07 | 3.01 | 3.17 | 2.6 | 2.17
CC(=O)/N=c1/sc(S(N)(=O)=O)nn1C [Methazolamide] | 1.32 | 0.988 | 0.818 | 0.885 | 0.858 | 1.5
COc1ccc(Cc2cnc(N)nc2N)cc1OC [Diaveridine] | 0.784 | 1.57 | 1.59 | 1.23 | 0.387 | 1.42
O=c1cc(-c2ccc(O)c(O)c2)oc2cc(O)cc(O)c12 [Luteolin] | 1.39 | 1.21 | 2.73 | 1.9 | 1.36 | 1.27
CCc1nn(CCCN2CCN(c3cccc(Cl)c3)CC2)c(=O)n1CCOc1ccccc1 [Nefazodone hydrochloride] | 1.29 | 1.42 | 1.27 | 1.04 | 1.67 | 0.618
CN(C)C(=O)Nc1cccc(-c2ccc(N(C)C)cc2)c1 [Atglistatin] | 1.31 | 1.47 | 1.1 | 0.894 | 0.548 | 1.33
O=C(/C=C/c1ccc(O)c(O)c1)O[C@@H]1C[C@](O)(C(=O)O)C[C@@H](O)[C@H]1O [Chlorogenic Acid] | 1.05 | 1.05 | 1.38 | 1.17 | 1.21 | 1.15
C[C@H]1[C@H](C)CC[C@]2(C(=O)O[C@@H]3O[C@H](CO[C@@H]4O[C@H](CO)[C@@H](O[C@@H]5O[C@@H](C)[C@H](O)[C@@H](O)[C@H]5O)[C@H](O)[C@H]4O)[C@@H](O)[C@H](O)[C@H]3O)CC[C@]3(C)C(=CC[C@@H]4[C@@]5(C)C[C@@H](O)[C@H](O)[C@@](C)(CO)[C@@H]5[C@H](O)C[C@]43C)[C@H]12 [Madecassoside] | 0.76 | 0.636 | 0.932 | 1.03 | 0.483 | 1.28
CC(C)(Oc1ccc(CCNC(=O)c2ccc(Cl)cc2)cc1)C(=O)O [Bezafibrate] | 0.885 | 1.16 | 0.777 | 1.09 | 1.04 | 1.71
OC(CCN1CCCCC1)(c1ccccc1)C1CCCCC1 (configuration not stated) [Trihexyphenidyl hydrochloride] | 1.04 | 1.1 | 0.794 | 0.849 | 1.17 | 2.16
